This is a sample that favours compounds with a hit; in the whole collection about 4.1% have one here.
AmpC inh detg = qHTS Inhibitors of AmpC Beta-Lactamase (assay with detergent); P00811; AmpC hydrolysis of nitrocefin, absorbance 480 nm, 0.01% Triton; Potency, µM (highest dose often 114 µM), usual class: inhibitors; actives 0.041% (n = 370,000); also: nearly all actives have a fitted effect of over 25% in size
Target sequence (P00811 whole entry, looked up): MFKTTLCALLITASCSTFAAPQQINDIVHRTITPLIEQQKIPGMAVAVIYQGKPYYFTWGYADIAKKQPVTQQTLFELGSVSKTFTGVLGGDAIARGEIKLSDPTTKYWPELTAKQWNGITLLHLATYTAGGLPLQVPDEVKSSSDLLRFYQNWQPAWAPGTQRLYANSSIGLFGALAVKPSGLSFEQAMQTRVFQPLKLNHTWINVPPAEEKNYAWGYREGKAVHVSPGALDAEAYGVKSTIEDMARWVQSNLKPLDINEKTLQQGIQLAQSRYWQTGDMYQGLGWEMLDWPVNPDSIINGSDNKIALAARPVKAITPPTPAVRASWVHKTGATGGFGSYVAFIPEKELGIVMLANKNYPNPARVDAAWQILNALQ
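AmpC (5.3 nM in the dispensed reagent) in 20 mM phosphate pH 7.0 with 0.01% (detergent screen) or 0.0001% Triton X-100 was preincubated with compounds for 15 min at room temperature. Nitrocefin was then added from an 800 uM solution, and hydrolysis was followed at 480 nm.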
Sm TGR inh = qHTS Assay for the Inhibitors of Schistosoma Mansoni Peroxiredoxins | Schistosoma mansoni thioredoxin glutathione reductase (TGR), Q962Y6 | purified TGR, DTNB reduction, TNB absorbance 405 nm | Potency, µM (titrated, usually from 114 µM), usual class: inhibitors | actives 3% (n = 360,000); also: nearly all actives have a fitted effect of over 60% in size
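First, TGR (20 nM dispensed) and NADPH were mixed with compound. Second, a 15 min room-temperature incubation followed. Third, further NADPH and then DTNB were added to start the reaction. Finally, TNB absorbance was monitored kinetically.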
FMDV antiviral = High Throughput Screening for Foot and Mouth Disease Virus Antivirals | FMDV antiviral cell-based qHTS | actives 1.2% (n = 410,000) | Potency, µM (titrated, usually from 57.9 µM), usual class: inhibitors; calls by dose curve; tested in HEK293T cells; also: read-out not given here; nearly all actives have a fitted effect of over 45% in size
AMA1-RON2 inh = qHTS for Inhibitors of AMA1-RON; Towards Development of Antimalarial Drug Lead: Primary Screen; Plasmodium falciparum AMA1 (3D7) - RON2 peptide interaction; AlphaScreen AMA1-biotinylated RON2 peptide binding; Potency, µM (top dose mostly 58.2 µM), most hits filed as inhibitors; actives 0.2% (n = 360,000); AID 720542, 2013; also: nearly all actives have a fitted effect of over 45% in size
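AMA1 (3D7) with his tag at 25 nM final met compounds first, then biotinylated RON2 peptide at 25 nM; detection used donor plus acceptor beads, 10 µg/mL apiece, read by AlphaScreen after 30 min at room temperature.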
AmpC inh no detg = qHTS Inhibitors of AmpC Beta-Lactamase (assay without detergent) | P00811 | AmpC nitrocefin hydrolysis, absorbance 480 nm, 0.0001% Triton | Potency, µM (top dose mostly 57.1 µM), actives largely listed as inhibitors | actives 0.52% (n = 330,000) | AID 485341, 2010; also: nearly all actives have a fitted effect of over 20% in size
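20 mM phosphate pH 7.0 + 0.01% (detergent screen) or 0.0001% Triton X-100; 5.3 nM AmpC reagent; cpd preinc 15 min RT; nitrocefin (800 uM stock) to start; A480 q20 s × 4 min; Activity was normalised to no-enzyme and no-compound control wells.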
Numbers stand for hits; i = inactive; ? = inconclusive; nt = not tested or not shown; [ ] = dose if it differs, or a comment. Unless noted, calls follow the shape of the dose curve; as a rule, active = well fitted curve in the direction sought with a large enough effect; inconclusive = small, poorly fitted or top-dose-only effect, or another doubt; inactive = no such curve, though single readings can be large; an effect the other way counts as inactive or inconclusive.

SMILES	AmpC inh detg	Sm TGR inh	FMDV antiviral	AMA1-RON2 inh	AmpC inh no detg
COc1ccc(-c2nn(-c3ccc(C)c(Cl)c3)c3c2cnc2cc(OC)c(OC)cc23)cc1	i	i	i	nt	nt
COc1ccccc1C(=O)Nc1c(C(=O)N(C)c2ccccc2)sc2nc(C)cc(C)c12	i	i	i	nt	nt
C=C(C)C(=O)OCC(O)COc1ccc(C(C)(C)c2ccc(OCC(O)COC(=O)C(=C)C)cc2)cc1 (centres undefined)	?	i	40µM	i	i
Oc1ccc(Br)cc1CNc1cnc2ccccc2c1	i	i	i	i	18µM
CCCn1c(SCC(=O)N2CCCc3ccccc32)nnc1-c1ccco1	i	?	i	i	i
CCCCc1c(-c2cccc(F)c2)ncn1CCc1ccccc1OC	nt	nt	25.1µM	i	nt
CC(=O)NC(c1ccco1)c1cc(Br)c2cccnc2c1O (centres undefined)	i	?	nt	nt	i
C/C=C(/C)C(=O)Nc1cccc(C2=NOC3(C2)C[C@H](C(N)=O)N(C(=O)Cc2ccc([N+](=O)[O-])cc2)C3)c1 (some centres undefined)	i	i	i	i	i
Cc1oc(-c2ccc(Cl)cc2)nc1CS(=O)CC(=O)N1CCN(c2cccc(C(F)(F)F)c2)CC1 (centres undefined)	i	?	31.6µM	nt	nt
N#CC1=C(SCC(=O)Nc2ccc(C(=O)O)cc2)NC(=O)CC1c1ccco1 (centres undefined)	i	35.5µM	i	i	i
CCc1ccccc1NS(=O)(=O)c1ccc2c(c1)CC(=O)N2	i	i	i	nt	nt
O=[N+]([O-])c1cc(C=Nc2ccc3ccccc3c2)ccc1Br	i	44.7µM	i	?	i
CC1CC(C)(C)N2C(=O)C(=C(C#N)C#N)c3cccc1c32 (centres undefined)	i	5.62µM	?	i	i
O=C(CSc1nc(O)cc(=O)n1-c1ccccc1)Nc1ccccn1	i	i	i	i	11µM
COc1ccc(CN2CCNC(=O)C2CC(=O)O)c(OC)c1 (centres undefined)	i	35µM	i	i	i
COc1ccc(-c2csc(NC(=O)c3ccc(OCC(=O)N4CCOCC4)c(OC)c3)n2)cc1	i	i	?	i	i
Nc1ccc2nc(-c3ccccc3)sc2c1	i	i	10µM	i	nt
Cc1cc(O)c(C(c2ccc(F)cc2)N2CCCCC2)c(=O)n1Cc1ccco1 (centres undefined)	i	20µM	i	nt	nt
COc1cc(C(=O)Nc2nc(-c3ccc(C)cc3)cs2)ccc1OCC(=O)N1CCOCC1	?	i	22µM	i	i
Cc1ccc(S(=O)(=O)NC(CC(=O)N2CCOCC2)c2ccco2)cc1 (centres undefined)	i	i	i	i	0.14µM
CC(C)Cc1nn2c(=O)cc(COC(=O)c3cccc(NC(=O)CCc4ccccc4)c3)nc2s1	i	i	i	nt	nt
CSc1ccc(C(=O)N2CCc3c(cnc(C)c3CNC(=O)c3cncs3)C2)cc1	nt	nt	i	nt	nt
Cc1cccc(OCC(=O)Nc2ccc(N3CCN(C(=O)c4ccco4)CC3)cc2)c1C	i	i	i	i	i
Cc1cc2c3c(c1)C(C)CC(C)(C)N3C(=O)C2=C(C#N)C#N (centres undefined)	i	3.98µM	?	i	i
Cc1cccc(N2CCN(C(=O)c3cc4c(=O)oc5ccccc5c4s3)CC2)c1C	i	i	i	nt	nt
SMILES	AmpC inh detg	Sm TGR inh	FMDV antiviral	AMA1-RON2 inh	AmpC inh no detg
O=C1CC(N2CCN(c3ccc(F)cc3)CC2)C(=O)N1Cc1cccs1 (centres undefined)	i	?	i	i	i
CC(C)Oc1ccc(CCC(=O)N/N=C/c2ccc3c(c2)OCO3)cc1	i	i	i	i	i
Cc1ccc(CCNS(=O)(=O)c2ccc3c(c2)CC(C)N3C(=O)C2CCC2)cc1 (centres undefined)	i	i	i	nt	nt
O=C1NC(=O)N(c2ccccc2)C(=O)/C1=C\c1ccc([N+](=O)[O-])s1	i	10µM	i	i	i
Cc1sc2ncn(CC(=O)N3CCN(c4ccc(Cl)cc4)CC3)c(=O)c2c1S(=O)(=O)N1CCN(c2ncccn2)CC1	i	i	?	nt	nt
Cc1cc(CN2CCC(n3nccc3NC(=O)c3ccccc3Cl)CC2)cc(C)c1O	i	44.7µM	i	i	i
COc1ccc(C(=O)NC(=S)NCc2ccco2)cc1OC	i	?	i	i	i

Bioassay records from PubChem BioAssay.
